Inconclusive results are not listed. Active and inactive are the calls of the source. Unless noted, the call rests on the fitted dose curve; in most records, active means well fitted curve in either direction with a large enough effect (not every such curve was filed as active); inconclusive means small, poorly fitted or top-dose-only effect, or another doubt; inactive means flat fitted curve, though single readings scatter.
Test: Cell Viability - Hek293 (AID 427;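 active means compounds whose dose-response curve shows a full or clear partial loss of cell viability, called from curve shape rather than a numeric limit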;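 further: potency means the concentration at half of the fitted maximal effect; cells exposed to compound for 40 hours at 37 °C before reading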)
Conditions: qHTS
In short: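 Luminescent ATP content (CellTiter-Glo, 20 min at room temperature) was measured after a 40 hr, 37 °C compound exposure of HEK293 cells. AC50 values came from Hill-equation fits of qHTS concentration-response data normalized to DMSO and 100 uM tamoxifen.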

| Structure (SMILES) | Potency |
| --- | --- |
| O=C1NC(=O)C(c2ccccc2)(c2ccccc2)N1 | > 92 µM (inactive) |
| CC(=O)c1ccc(S(=O)(=O)NC(=O)NC2CCCCC2)cc1 | > 92 µM (inactive) |
| CCCCC1C(=O)N(c2ccccc2)N(c2ccccc2)C1=O | > 92 µM (inactive) |
| CCCNC(=O)NS(=O)(=O)c1ccc(Cl)cc1 | > 92 µM (inactive) |
| O=c1c(-c2ccc(O)cc2)coc2cc(O)ccc12 | > 92 µM (inactive) |

Test: Cell Viability - HepG2 (AID 433; calls by dose curve;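 further: potency means the concentration at half of the fitted maximal effect; cells exposed to compound for 40 hours; potency for ATP loss meaning cytotoxicity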)
Conditions: qHTS
In short: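 Cytotoxicity read as ATP loss (CellTiter-Glo luminescence) after 40 hr compound exposure of HepG2, 1500 cells/well, 37 °C. AC50 by Hill equation; 0% set by DMSO, 100% inhibition by 100 uM tamoxifen.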

| Structure (SMILES) | Potency |
| --- | --- |
| O=C1NC(=O)C(c2ccccc2)(c2ccccc2)N1 | > 92 µM (inactive) |
| CC(=O)c1ccc(S(=O)(=O)NC(=O)NC2CCCCC2)cc1 | > 92 µM (inactive) |
| CCCCC1C(=O)N(c2ccccc2)N(c2ccccc2)C1=O | > 92 µM (inactive) |
| CCCNC(=O)NS(=O)(=O)c1ccc(Cl)cc1 | > 92 µM (inactive) |
| CC/C(=C(\c1ccccc1)c1ccc(OCCN(C)C)cc1)c1ccccc1 | 46.2 µM (active) |
| O=c1c(-c2ccc(O)cc2)coc2cc(O)ccc12 | > 92 µM (inactive) |

Test: Cell Viability - MRC5 (AID 434; calls by dose curve;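 further: potency means the concentration at half of the fitted maximal effect; cells exposed to compound for 40 hours at 37 °C; potency reflects cytotoxicity seen as loss of intracellular ATP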)
Conditions: MRC5 lung fibroblast viability, qHTS
In short: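 AC50 values come from Hill-equation fits of intracellular ATP loss, measured by CellTiter-Glo luminescence. Normal lung fibroblasts (MRC5) had 40 hr compound treatment at 37 C, normalized between DMSO and 100 uM tamoxifen.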

| Structure (SMILES) | Potency |
| --- | --- |
| O=C1NC(=O)C(c2ccccc2)(c2ccccc2)N1 | > 92 µM (inactive) |
| O=C(O)c1cc(O)c2c(c1)C(=O)c1cccc(O)c1C2=O | > 92 µM (inactive) |
| CC(=O)c1ccc(S(=O)(=O)NC(=O)NC2CCCCC2)cc1 | > 92 µM (inactive) |
| CCCCC1C(=O)N(c2ccccc2)N(c2ccccc2)C1=O | > 92 µM (inactive) |
| CCCNC(=O)NS(=O)(=O)c1ccc(Cl)cc1 | > 92 µM (inactive) |
| CC/C(=C(\c1ccccc1)c1ccc(OCCN(C)C)cc1)c1ccccc1 | 60.3 µM (active) |
| O=c1c(-c2ccc(O)cc2)coc2cc(O)ccc12 | > 92 µM (inactive) |

Test: Cell Viability - SK-N-SH (AID 435; calls by dose curve; further: potency means the concentration at half of the fitted maximal effect)
Conditions: SK-N-SH neuroblastoma cell viability qHTS
In short: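 qHTS cytotoxicity: CellTiter-Glo ATP luminescence after 40 h compound exposure of human neuroblastoma SK-N-SH cells at 37 °C. AC50 derived by Hill-equation fitting, with DMSO as basal and 100 uM tamoxifen as full inhibition.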

| Structure (SMILES) | Potency |
| --- | --- |
| O=C1NC(=O)C(c2ccccc2)(c2ccccc2)N1 | > 92 µM (inactive) |
| CC(=O)c1ccc(S(=O)(=O)NC(=O)NC2CCCCC2)cc1 | > 92 µM (inactive) |
| CCCCC1C(=O)N(c2ccccc2)N(c2ccccc2)C1=O | > 92 µM (inactive) |
| CCCNC(=O)NS(=O)(=O)c1ccc(Cl)cc1 | > 92 µM (inactive) |
| CC/C(=C(\c1ccccc1)c1ccc(OCCN(C)C)cc1)c1ccccc1 | 49.1 µM (active) |
| O=c1c(-c2ccc(O)cc2)coc2cc(O)ccc12 | > 92 µM (inactive) |

Test: NFAT Signaling Pathway (AID 444);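 further: carbachol stimulus at about its EC50 of 1 µM final; on the % scale 0 is the no-effect control and ±100 the full control effect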
Conditions: Jurkat NFAT-bla M1, carbachol, beta-lactamase ratio, 5 h; series mostly up to 17.2 µM; activity change, negative = inhibition: at the top concentration
In short: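 Read-out: CCF4 FRET ratio (460 nm/530 nm) after 1 h RT dye loading, used for %activity and AC50 from titration series. Cells: Jurkat NFAT-β-lactamase/M1 line, treated with compound plus 1 uM carbachol for 5 h, 37 °C.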

| Structure (SMILES) | outcome | activity change, negative = inhibition |
| --- | --- | --- |
| CC(=O)CCCCn1c(=O)c2c(ncn2C)n(C)c1=O | inactive | – |
| COc1ccc(-c2coc3cc(O)cc(O)c3c2=O)cc1 | – | 29.8% (inactive) |
| COCCCCC(=NOCCN)c1ccc(C(F)(F)F)cc1 | inactive | – |
| O=C1NC(=O)C(c2ccccc2)(c2ccccc2)N1 | inactive | – |
| O=C(O)c1cc(O)c2c(c1)C(=O)c1cccc(O)c1C2=O | – | 15.1% (inactive) |
| CC(=O)c1ccc(S(=O)(=O)NC(=O)NC2CCCCC2)cc1 | inactive | – |
| CCCCC1C(=O)N(c2ccccc2)N(c2ccccc2)C1=O | – | -24.1% [at 38 µM] (inactive) |
| CCN(CC)C(=O)c1ccc(O)c(OC)c1 | inactive | – |
| NCCS | – | 3.9% [at 38 µM] (inactive) |
| CCCNC(=O)NS(=O)(=O)c1ccc(Cl)cc1 | inactive | – |
| CCN1CCC[C@H]1CNC(=O)c1cc(S(N)(=O)=O)ccc1OC | – | -5.87% (inactive) |
| O=C(O)c1cc(-c2ccccc2)nc2ccccc12 | – | -0.33% (inactive) |
| C[N+](C)(C)CCCCCC[N+](C)(C)C | inactive | – |
| O=C1NCC2(CCN(CCc3ccccc3)CC2)O1 | inactive | – |
| C[N+](C)(C)CC(=O)O | – | -4.41% [at 38 µM] (inactive) |
| Clc1ccc(Cn2c(CN3CCCC3)nc3ccccc32)cc1 | – | -28.8% [at 38 µM] (inactive) |
| CC/C(=C(\c1ccccc1)c1ccc(OCCN(C)C)cc1)c1ccccc1 | – | -28.5% (inactive) |
| c1cc(-c2sc(-c3ccncc3)c(-c3ccncc3)c2-c2ccncc2)ccn1 | – | -7.05% [at 7.69 µM] (inactive) |
| O=C(O)CCc1nc(-c2ccccc2)c(-c2ccccc2)o1 | inactive | – |
| COc1ccccc1N1CCN(CCCNc2cc(=O)n(C)c(=O)n2C)CC1 | – | -18.8% (inactive) |
| O=c1c(-c2ccc(O)cc2)coc2cc(O)ccc12 | – | -1.89% [at 38 µM] (inactive) |
| C[C@@H](O)[C@H]1C(=O)N2C(C(=O)O)=C(S[C@@H]3CN[C@H](C(=O)N(C)C)C3)[C@H](C)[C@H]12 | – | -18.7% (inactive) |
